The source of these data is PubChem BioAssay (NCI).

What all share (experiment): NCI-60 one-dose screen, 48 h (100 = growth as untreated, 0 = no growth, -100 = all killed)
The test system of one assay is SK-MEL-2 melanoma. To be noted: 10 µM unless noted.
A further assay deals with SN12C renal. Particulars: 10 µM unless noted.
A further assay relates to UO-31 renal. To be noted: 10 µM unless noted.
The next assay has as its system TK-10 renal. To be noted: 10 µM unless noted.
For the next assay, the system named is ACHN renal. Particulars: 10 µM unless noted.
The next assay relates to CAKI-1 renal. To be noted: 10 µM unless noted.
The next assay concerns CCRF-CEM leukemia. To be noted: 10 µM unless noted.
Another assay deals with SR leukemia. To be noted: 10 µM unless noted.
In the next assay the test system is RPMI-8226 leukemia. Particulars: 10 µM unless noted.
The subject of the next assay is OVCAR-8 ovarian. Particulars: 10 µM unless noted.
In another assay the test system is OVCAR-4 ovarian. To be noted: 10 µM unless noted.
The next assay has as its system SK-OV-3 ovarian. To be noted: 10 µM unless noted.
Another assay concerns IGROV1 ovarian. To be noted: 10 µM unless noted.
For another assay, the system named is OVCAR-3 ovarian. To be noted: 10 µM unless noted.
A further assay concerns HS 578T breast. Particulars: 10 µM.
The next assay concerns NCI/ADR-RES ovarian. Particulars: 10 µM unless noted.
In the next assay the test system is EKVX NSCLC. To be noted: 10 µM unless noted.
For the next assay, the system named is A498 renal. Particulars: 10 µM unless noted.
The test system of another assay is MOLT-4 leukemia. To be noted: 10 µM unless noted.
For another assay, the system named is OVCAR-5 ovarian. To be noted: 10 µM unless noted.

The panel holds about 83,000 compounds, 20% with a hit somewhere; the sample as a whole holds those more often.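 Values shown are percent growth following 48 h exposure of cells in 96-well plates to a single concentration of compound; below 10 was considered active.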 Unmarked numbers belong to inactive results. Calls of active or inactive are those of the source.

In the case of `COc1ccc(-c2nsc3c2NC(=O)CC3c2ccc3c(c2)OCO3)cc1` (configuration not stated), the growth in the assay on SK-MEL-2 melanoma was 26.4%; in the assay on SN12C renal it was 55.8%; in the assay with UO-31 renal, 33.6%; with TK-10 renal, 32.3%; with ACHN renal it was 50.3%; in the assay with CAKI-1 renal, 26.1%. Besides, the growth in the assay with CCRF-CEM leukemia was 3.82% (active); in the assay with SR leukemia it was -21.6% (active); with RPMI-8226 leukemia it was 2.77% (active); in the assay on OVCAR-8 ovarian it was 26.2%; in the assay on OVCAR-4 ovarian, 66.8%; in the assay with SK-OV-3 ovarian, 24.4%. Further, the growth is 19.7% in the assay on IGROV1 ovarian, -26.3% (active) in the assay on OVCAR-3 ovarian, 17.6% in the assay with HS 578T breast and 13.9% with NCI/ADR-RES ovarian.

In the case of `COc1ccc2c(c1)N(CCO)C1=C(C(=O)OC1)C2c1cccc(Br)c1` (configuration not stated), the growth in the assay on EKVX NSCLC was 37.4%; with SN12C renal, 27.3%; in the assay with UO-31 renal, 32.3%; in the assay with TK-10 renal, 60%; in the assay on ACHN renal, 28.4%; in the assay with CAKI-1 renal, 8.86% (active). The growth was -1.77% (active) in the assay with A498 renal; 11.7% with CCRF-CEM leukemia; 13.9% in the assay with MOLT-4 leukemia; 17.8% with SR leukemia; 18.5% with RPMI-8226 leukemia; 14.6% in the assay on OVCAR-8 ovarian. Moreover, the growth was 32.1% in the assay on OVCAR-5 ovarian; 52.6% in the assay with OVCAR-4 ovarian; 28.5% in the assay on SK-OV-3 ovarian; 11.2% in the assay on IGROV1 ovarian; -51.6% (active) in the assay on OVCAR-3 ovarian; 10.7% in the assay on NCI/ADR-RES ovarian.

Consider `O=C1OCC2=C1C(c1ccc(Cl)c(Cl)c1)c1cc3c(cc1N2CCO)CCC3` (configuration not stated), for which the growth is 40.2% in the assay on EKVX NSCLC; 31.4% in the assay on SN12C renal; 26.3% in the assay with UO-31 renal; 50.7% with TK-10 renal; 32.8% in the assay on ACHN renal; 35.7% with CAKI-1 renal. Further, the growth in the assay with A498 renal is -0.897% (active); in the assay with CCRF-CEM leukemia, 10.6%; with MOLT-4 leukemia, 18.9%; in the assay on SR leukemia, 33.7%; in the assay on RPMI-8226 leukemia, 22%; in the assay with OVCAR-8 ovarian, 23.5%. In addition, the growth in the assay on OVCAR-5 ovarian is 35.3%; in the assay with OVCAR-4 ovarian, 50%; in the assay on SK-OV-3 ovarian, 38.6%; in the assay with IGROV1 ovarian it was 30.1%; with OVCAR-3 ovarian, -42% (active); in the assay with NCI/ADR-RES ovarian, 4.51% (active).

As for `CNC(=O)c1ccccc1Sc1ccc2c(/C=C/c3ccccn3)n[nH]c2c1`, the growth with EKVX NSCLC was 53.8%; in the assay on SN12C renal, 27.6%; with UO-31 renal, 17.3%; with TK-10 renal, 54.8%; in the assay on ACHN renal, 31.2%; with CAKI-1 renal it was 30.7%. For the same compound, the growth is -23.3% (active) in the assay on A498 renal; 13.4% in the assay on MOLT-4 leukemia; 10.4% in the assay on SR leukemia; 25.2% with RPMI-8226 leukemia; 28.4% in the assay on OVCAR-8 ovarian; 41.4% in the assay with OVCAR-5 ovarian. For the same compound, the growth was 34.2% in the assay on OVCAR-4 ovarian; 44.5% in the assay on SK-OV-3 ovarian; 23.1% in the assay on IGROV1 ovarian; 52.7% in the assay on OVCAR-3 ovarian; 36.9% in the assay with NCI/ADR-RES ovarian.

For `N=C(N)c1ccc(-c2ccc(-c3cc(Cl)cc(Cl)c3)o2)nc1`, the growth was -71.8% (active) in the assay with SK-MEL-2 melanoma; -79.9% (active) with SN12C renal; -76.6% (active) with UO-31 renal; -88.5% (active) with TK-10 renal; -90.6% (active) with ACHN renal; 61.8% in the assay with A498 renal. In addition, the growth in the assay on CCRF-CEM leukemia was -37.9% (active); in the assay on MOLT-4 leukemia, -55.1% (active); in the assay on SR leukemia, -27.4% (active); in the assay on RPMI-8226 leukemia, -45.2% (active); in the assay with OVCAR-8 ovarian, -49.4% (active); in the assay with OVCAR-5 ovarian, -62.3% (active). Further, the growth in the assay on OVCAR-4 ovarian was -57.7% (active); in the assay on SK-OV-3 ovarian, -86.5% (active); with IGROV1 ovarian, -41.3% (active); in the assay on HS 578T breast, 83.4%; with NCI/ADR-RES ovarian it was -29.8% (active).

As to `CCOC(=O)c1sc2nc(-c3cc4ccccc4o3)cc(-c3ccc(Cl)cc3)c2c1N`, the growth with SK-MEL-2 melanoma was 83.8%; in the assay on SN12C renal, 82.4%; in the assay with UO-31 renal, 87.2%; in the assay on TK-10 renal, 145%; with A498 renal it was 98.2%; in the assay on CCRF-CEM leukemia, 84%. The growth is 99.3% with MOLT-4 leukemia; 71.6% with SR leukemia; 42.4% in the assay on RPMI-8226 leukemia; 112% in the assay on OVCAR-8 ovarian; 112% in the assay with OVCAR-5 ovarian; 101% in the assay on OVCAR-4 ovarian. The growth with SK-OV-3 ovarian was 104%; with IGROV1 ovarian it was 81.2%; with OVCAR-3 ovarian, 103%; in the assay with NCI/ADR-RES ovarian it was 112%.

As for `NC(=O)Nc1ccc2ncnc(Nc3cccc(O)c3)c2c1`, the growth in the assay on EKVX NSCLC was 82.6%; in the assay on SN12C renal, 94.9%; in the assay with UO-31 renal, 80.1%; in the assay on TK-10 renal, 103%; with ACHN renal it was 103%; in the assay on CAKI-1 renal it was 84.8%. Further, the growth with A498 renal was 77.4%; with CCRF-CEM leukemia, 108%; in the assay on MOLT-4 leukemia, 98.8%; in the assay on RPMI-8226 leukemia, 112%; with OVCAR-8 ovarian it was 98.9%; with OVCAR-5 ovarian, 98.1%. In addition, the growth with OVCAR-4 ovarian was 112%; in the assay on SK-OV-3 ovarian, 87.5%; in the assay on IGROV1 ovarian, 107%; with OVCAR-3 ovarian it was 82.8%; in the assay on HS 578T breast, 105%; in the assay on NCI/ADR-RES ovarian, 96.7%.

On to `Cc1cc(C)cc(Nc2cc(C)nc3nc(C(F)(F)F)nn23)c1`, for which the growth with SK-MEL-2 melanoma is 22.6%; in the assay with SN12C renal, 31.9%; in the assay with UO-31 renal, 2.04% (active); in the assay on TK-10 renal it was 46.1%; in the assay with CAKI-1 renal it was 12.4%; with A498 renal, 67%. Further, the growth in the assay with CCRF-CEM leukemia was 16.9%; with MOLT-4 leukemia, 18.4%; in the assay on SR leukemia, 29.6%; with RPMI-8226 leukemia, 40%; with OVCAR-8 ovarian, 17.5%; with OVCAR-5 ovarian, 63.3%. The growth was 37.3% in the assay on OVCAR-4 ovarian; 47.8% in the assay on SK-OV-3 ovarian; 21.6% in the assay with IGROV1 ovarian; 8.97% (active) with OVCAR-3 ovarian; 71.7% in the assay with HS 578T breast.

As for `CC(C)CC(NC(=O)C(CCCN=C(N)N)NC(=O)OCc1ccccc1)C(=O)NC(CNC(=O)/C=C/c1ccccc1)C(C)C` (configuration not stated), the growth in the assay with SK-MEL-2 melanoma is 113%; in the assay with SN12C renal it was 99.6%; in the assay with UO-31 renal, 93%; in the assay with TK-10 renal, 107%; with CAKI-1 renal, 90%; in the assay on A498 renal, 103%. The growth in the assay with MOLT-4 leukemia was 97.5%; with SR leukemia, 98.3%; in the assay with RPMI-8226 leukemia it was 96%; with OVCAR-8 ovarian, 106%; in the assay on OVCAR-5 ovarian, 89.3%; in the assay with OVCAR-4 ovarian, 95.8%. Also, the values for the growth in the assay with SK-OV-3 ovarian, in the assay on IGROV1 ovarian and with OVCAR-3 ovarian were 117%, 88.3% and 105%, respectively.
